According to PubChem BioAssay:
“And” between values parts separate entries of the source, which are not always exact repeats. Equal entries are not always repeated. Results filed as inconclusive are left out. The source made the active and inactive calls.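 The calls were made as follows, unless noted: active = thallium flux through the channel raised or lowered by more than 3 SD from vehicle-only wells, actives on both sides; inactive = the rest.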

Experiments:
[1] = P. berghei load reduction in hepatocytes – cell-based, HepG2, luciferase luminescence, HepG2 viability, primary screen (AID 624349; in the data active = parasite load remaining mostly below about 12%, no sharp cut-off; inactive = mostly above about 10%;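 also: 100% = mean of DMSO negative control wells on the same plate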); details: P. berghei liver stage in HepG2, luciferase luminescence, concentration not given here; parasite load remaining: stronger effect = lower value; viability: measured here: HepG2 viability without parasites
[2] = signal quenchers or enhancers, Cy5 substrate/SSB – biochemical, NIH Clinical Collection, E. coli SSB, artefact control for HCV NS3 helicase inhibitor project (AID 743268; call rule not given here); details: Cy5-oligo bound E. coli SSB, fluorescence interference
[3] = test system: Hepatitis C virus NS3 helicase; assay: blockers of NS3h binding to DNA – biochemical, fluorescence polarization, NIH Clinical Collection, primary screen (AID 743270; call rule not given here); details: NS3 helicase binding to Cy5-dT15 DNA, stronger effect = higher value, concentration not given here
[4] = target: Single-stranded DNA-binding protein (Escherichia coli (strain K12)) (UniProt P0AGE0); assay: SSB-ssDNA binding inhibitors – biochemical, fluorescence polarization, NIH Clinical Collection, counter-screen for HCV NS3 helicase inhibitor project (AID 743271; in the data active = inhibition above about 28%); details: E. coli SSB-DNA binding, stronger effect = higher value, concentration not given here
[5] = compounds distorting NS3 helicase fluorescence signal – biochemical, NIH Clinical Collection, artefact control for HCV NS3 helicase inhibitor project (AID 743272; call rule not given here;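 also: HCV NS3 helicase with a Cy5 labelled single stranded DNA probe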); details: fluorescence interference counterscreen, HCV NS3 helicase assay; stronger effect = lower value
[6] = Wnt pathway potentiators raising nuclear beta-catenin – imaging, WNT3A-conditioned medium, mouse C2C12, NPC library, primary screen (AID 1117326; in the data active = nuclear beta-catenin stimulation mostly above about 4.2%, no sharp cut-off; inactive = mostly below about 10%); details: stronger effect = higher value
[7] = stimulators of insulin release from INS-1E, primary screen, cell-based, 5 mM glucose, NPC library (AID 1117329;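 active = compound raises insulin release from rat beta cells at 5 mM glucose, no numeric limit stated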); details: rat INS-1E insulin secretion, at 10 µM, stronger effect = higher value
[8] = growth inhibition of GSK3B-pretreated HCT116 cells – cell-based, CellTiter-Glo, 0.2 to 20 µM (AID 1117336;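 active = compounds lowering colon cancer cell viability after pretreatment blocking the GSK3B kinase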); details: HCT116 viability after GSK3B inhibitor, at 20 µM, stronger effect = higher value
[9] = inhibition of endothelial tube formation, primary screen, imaging, VEGF stimulated, CD31 staining, tube area, NPC library (AID 1117340;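 active = compound that reduces growth-factor-driven endothelial tube area in a mixed cell culture, no cutoff stated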); details: VEGF-stimulated ADSC/ECFC co-culture, at 10 µM, stronger effect = higher value
[10] = GLP1 release stimulators, primary, NCI-H716, NPC library (AID 1117341;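 active = compound raises GLP1 secretion from the human gut endocrine cells, with no numeric limit stated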); details: NCI-H716 cells, at 10 µM, stronger effect = higher value
[11] = HCT116 colon cancer cell growth inhibition, primary screen, CellTiter-Glo luminescence, NPC library (AID 1117342;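 active = compounds that lower survival of HCT116 colon cancer cells in the luminescence readout, no numeric limit stated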); details: at 20 µM (top of the series)
[12] = reduced SW480 viability measured with CellTiter-Glo, NPC library, primary (AID 1117343;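 active = compounds that lower viability of the colon cancer cells in the luminescence readout, with no numeric limit stated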); details: CellTiter-Glo luminescence; at 20 µM (top of the series)
[13] = NPC library primary testing for decreased DLD-1 cell viability via CellTiter-Glo (AID 1117346;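 active = compounds that lower survival of DLD-1 colon cancer cells in the luminescence readout, no cutoff given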); details: DLD-1 viability, CellTiter-Glo luminescence; at 20 µM (top of the series)
[14] = target: 6-phosphogluconate dehydrogenase, decarboxylating (Homo sapiens) (UniProt P52209); assay: inhibition of human phosphogluconate dehydrogenase – biochemical, recombinant enzyme, NADPH absorbance, primary screen (AID 1159550;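 active = at least 20% inhibition of 6-phosphogluconate dehydrogenase activity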); details: recombinant 6PGD, NADPH absorbance 341 nm; at 10 µM; stronger effect = higher value
[15] = viability loss in pontine glioma line – cell-based, SU-DIPG-XVII, MIPE5.0, CellTiter-Glo, qHTS, dose response (AID 1347060; cut-off not given, nearly all actives have AC50 up to about 26 µM); details: CellTiter-Glo ATP luminescence
[16] = viability loss in pontine glioma line – cell-based, SU-DIPG-XIII, MIPE4.0, CellTiter-Glo, qHTS, dose response (AID 1347061; cut-off not given, nearly all actives have AC50 up to about 37 µM;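 also: cells exposed to compound for 48 hours before readout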); details: CellTiter-Glo ATP luminescence
[17] = viability loss in pontine glioma line – cell-based, JHH-DIPG-1, MIPE4.0, CellTiter-Glo, qHTS, dose response (AID 1347062; cut-off not given, nearly all actives have AC50 up to about 27 µM); details: JHH-DIPG-1 viability, CellTiter-Glo ATP luminescence
[18] = viability loss in pontine glioma line – cell-based, SU-DIPG-XIII, MIPE5.0, CellTiter-Glo, qHTS, dose response (AID 1347064; cut-off not given, nearly all actives have AC50 up to about 23 µM); details: CellTiter-Glo ATP luminescence
[19] = growth inhibition of DIPG cells – cell-based, MIPE4.0 library, CellTiter-Glo luminescence, qHTS (AID 1347066; cut-off not given, nearly all actives have AC50 up to about 30 µM;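 also: cells exposed to compound for 48 hours before readout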); details: SU-DIPG-VI viability, CellTiter-Glo ATP luminescence
[20] = JHH-DIPG-1 glioma cell viability, MIPE5.0 library, CellTiter-Glo luminescence, qHTS (AID 1347067; cut-off not given, nearly all actives have AC50 up to about 26 µM;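 also: cells exposed to compound for 48 hours before readout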); details: JHH-DIPG-1 glioma viability, CellTiter-Glo ATP luminescence
[21] = viability loss with induced miR-34 in A549 – imaging, A549 dox-inducible miR-34, nuclei and caspase counts, primary screen (AID 1347080;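 active = compounds whose cell count with miR-34 switched on is under 0.7 times the count with it off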); details: A549 miR-34 inducible, Hoechst nuclei count, 48 h
[22] = MELAS cybrid and Rieske KO viability enhancers – cell-based, MELAS cybrids, Rieske KO mouse fibroblasts, CellTiter-Glo, primary screen (AID 1508586;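 active = mean z-score across replicates of 1.96 or higher in either the MELAS or the Rieske mutant cell line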;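 also: z relative to plate mean and SD of compound and empty wells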); details: low glucose
[23] = target: NAD(+) hydrolase SARM1 (Homo sapiens) (UniProt Q6SZW1); assay: blocking NAD cleavage by SARM1 SAM-TIR – cell lysate, NAD-Glo luminescence (AID 1508614;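 active = compound whose remaining NAD level is above about 45 nM, limit read from the data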;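 also: higher remaining NAD means stronger inhibition of SARM1 NADase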); details: SAM-TIR HEK293T lysate NADase, at 1 µM, stronger effect = higher value
[24] = target: Mitogen-activated protein kinase 7 (Homo sapiens) (UniProt Q13164); assay: Gal4-ERK5 driven luciferase induction – cell-based, HTS, primary screen (AID 1508626;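 active = luciferase signal above three times the same-plate solvent-only control wells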;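 also: luciferase driven by Gal4-ERK5 fusion binding five Gal4 sites before minimal TATA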); details: HeLa Gal4-ERK5 transactivation, 18 h, at 5 µM, stronger effect = higher value
[25] = galactose survival enhancers in mitochondrial complex I cybrids – cell-based, galactose medium, ATP luminescence, primary screen (AID 1645843;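 active = z-score of at least 1.8 in each of two replicates, scored against plate mean and spread of sample wells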;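 also: positive z means more ATP and so rescue of galactose-driven cybrid death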); details: complex I mutant cybrid cells, 72 h, stronger effect = higher value
F380Y = assay: BK channel mutant inhibitors and activators – cell-based, U2OS BacMam, thallium flux, beta subunits, selectivity assay, profiling panel (AID 1259406); details: U2OS BacMam BK variants, at 30 µM;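 also: initial slope of Thallos dye fluorescence rise after thallium is added; log ratio against the mean of 0.3% DMSO vehicle wells on the same plate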
F380Y/beta1 = assay: as above; details: U2OS BacMam BK variants, at 30 µM
F380Y/beta2Delta = assay: as above; details: U2OS BacMam BK variants, at 30 µM
F380Y/beta4 = assay: as above; details: U2OS BacMam BK variants, at 30 µM
[26] = target: Calcium-activated potassium channel subunit alpha-1 (Homo sapiens) + Leucine-rich repeat-containing protein 26 (Homo sapiens) (UniProt Q12791+Q2I0M4); assay: as above; details: U2OS BacMam BK variants, F380Y/Slo1WT/gamma1, at 30 µM
R275C = assay: as above; details: U2OS BacMam BK variants, at 30 µM
R275C/beta1 = assay: as above; details: U2OS BacMam BK variants, at 30 µM
R275C/beta2Delta = assay: as above; details: U2OS BacMam BK variants, at 30 µM
R275C/beta4 = assay: as above; details: U2OS BacMam BK variants, at 30 µM
R275C/Slo1WT/beta2 = assay: as above; details: U2OS BacMam BK variants, at 30 µM

Calcium-activated potassium channel subunit alpha-1 (Homo sapiens) + Leucine-rich repeat-containing protein 26 (Homo sapiens), sequence (Q2I0M4 whole entry, looked up, one chain of several): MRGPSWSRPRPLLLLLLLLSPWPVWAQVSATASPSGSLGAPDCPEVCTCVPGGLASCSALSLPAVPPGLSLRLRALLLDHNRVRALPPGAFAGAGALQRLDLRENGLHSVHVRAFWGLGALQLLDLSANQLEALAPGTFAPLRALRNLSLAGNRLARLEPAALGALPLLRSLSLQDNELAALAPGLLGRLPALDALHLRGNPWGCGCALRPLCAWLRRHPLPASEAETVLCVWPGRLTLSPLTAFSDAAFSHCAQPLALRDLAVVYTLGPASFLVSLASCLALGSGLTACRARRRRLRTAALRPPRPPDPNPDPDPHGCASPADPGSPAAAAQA
Mitogen-activated protein kinase 7 (Homo sapiens), sequence (Q13164 whole entry, looked up, the tested form may be a part): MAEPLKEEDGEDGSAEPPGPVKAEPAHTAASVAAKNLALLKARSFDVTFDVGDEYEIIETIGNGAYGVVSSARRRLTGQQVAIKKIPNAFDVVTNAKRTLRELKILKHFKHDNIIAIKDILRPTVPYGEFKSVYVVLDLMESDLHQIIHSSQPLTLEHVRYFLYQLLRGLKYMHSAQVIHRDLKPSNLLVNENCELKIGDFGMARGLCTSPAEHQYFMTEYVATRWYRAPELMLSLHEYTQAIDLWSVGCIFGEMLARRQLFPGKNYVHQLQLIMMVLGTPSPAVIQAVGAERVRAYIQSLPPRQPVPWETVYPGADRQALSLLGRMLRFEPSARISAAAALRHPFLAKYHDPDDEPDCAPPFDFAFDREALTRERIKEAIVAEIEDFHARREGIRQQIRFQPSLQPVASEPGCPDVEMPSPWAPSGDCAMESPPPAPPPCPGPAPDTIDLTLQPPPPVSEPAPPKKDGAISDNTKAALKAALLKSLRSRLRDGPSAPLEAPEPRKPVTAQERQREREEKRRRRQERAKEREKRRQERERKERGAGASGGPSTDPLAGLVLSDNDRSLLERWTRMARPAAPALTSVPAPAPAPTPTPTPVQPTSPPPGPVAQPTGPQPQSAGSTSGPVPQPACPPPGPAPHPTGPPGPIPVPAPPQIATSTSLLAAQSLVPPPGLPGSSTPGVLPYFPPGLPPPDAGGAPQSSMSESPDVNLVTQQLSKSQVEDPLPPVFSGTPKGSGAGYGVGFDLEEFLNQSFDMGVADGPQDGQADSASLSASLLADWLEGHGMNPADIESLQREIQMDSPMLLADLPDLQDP
NAD(+) hydrolase SARM1 (Homo sapiens), sequence (Q6SZW1 whole entry, looked up, the tested form may be a part): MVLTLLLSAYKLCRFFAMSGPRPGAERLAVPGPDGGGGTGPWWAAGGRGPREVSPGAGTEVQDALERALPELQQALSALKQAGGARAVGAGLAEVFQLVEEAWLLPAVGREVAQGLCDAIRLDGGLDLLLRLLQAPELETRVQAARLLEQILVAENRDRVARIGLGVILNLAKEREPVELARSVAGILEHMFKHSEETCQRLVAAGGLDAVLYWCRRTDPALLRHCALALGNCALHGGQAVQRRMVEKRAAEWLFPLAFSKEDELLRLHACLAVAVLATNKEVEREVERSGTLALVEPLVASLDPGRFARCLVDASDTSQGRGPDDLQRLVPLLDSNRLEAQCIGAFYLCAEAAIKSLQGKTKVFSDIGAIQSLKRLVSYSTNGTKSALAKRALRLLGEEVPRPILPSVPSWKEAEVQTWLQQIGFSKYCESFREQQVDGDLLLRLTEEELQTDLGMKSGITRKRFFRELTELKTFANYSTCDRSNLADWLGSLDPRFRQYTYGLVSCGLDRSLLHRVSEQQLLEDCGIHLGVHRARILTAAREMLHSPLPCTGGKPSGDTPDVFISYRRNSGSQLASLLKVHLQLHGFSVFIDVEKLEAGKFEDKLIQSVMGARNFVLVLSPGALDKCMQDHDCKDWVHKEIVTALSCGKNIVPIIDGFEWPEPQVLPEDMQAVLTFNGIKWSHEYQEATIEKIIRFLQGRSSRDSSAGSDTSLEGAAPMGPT
6-phosphogluconate dehydrogenase, decarboxylating (Homo sapiens), sequence (P52209 whole entry, looked up): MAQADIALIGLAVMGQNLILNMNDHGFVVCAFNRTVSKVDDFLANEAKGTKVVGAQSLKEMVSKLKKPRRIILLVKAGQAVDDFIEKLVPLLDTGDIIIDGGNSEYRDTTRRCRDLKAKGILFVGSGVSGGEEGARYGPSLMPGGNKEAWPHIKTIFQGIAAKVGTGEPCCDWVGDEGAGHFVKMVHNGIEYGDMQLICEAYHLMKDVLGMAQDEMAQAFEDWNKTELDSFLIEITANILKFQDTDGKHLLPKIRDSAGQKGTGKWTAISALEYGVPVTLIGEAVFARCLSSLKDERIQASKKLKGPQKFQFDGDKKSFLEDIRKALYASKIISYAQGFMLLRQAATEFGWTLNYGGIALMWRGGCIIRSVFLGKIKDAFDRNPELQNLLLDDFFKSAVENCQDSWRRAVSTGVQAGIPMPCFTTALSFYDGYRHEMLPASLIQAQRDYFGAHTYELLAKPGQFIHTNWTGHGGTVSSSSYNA

CCC(=O)O[C@]1(C(=O)CCl)[C@@H](C)C[C@H]2[C@@H]3CCC4=CC(=O)C=C[C@]4(C)[C@@]3(F)[C@@H](O)C[C@@]21C
inactive: parasite load remaining [1] 49% and 35.1% | fluorescence ratio [2] 1.01 | inhibition [3] 4.09% | inhibition [4] 2.57% | fluorescence ratio [5] 0.96 | nuclear beta-catenin stimulation ([6]; at 10 µM) 4.4% | insulin secretion stimulation [7] 8.3% | viability decrease [8] -89.8% | tube area decrease [9] 9.1% | GLP1 secretion stimulation [10] 2.1% | inhibition of viability [11] 2.9% | viability decrease (inhibition) [12] 41% | viability decrease (inhibition) [13] 15.6% | inhibition [14] 3.17% | outcome [15] | outcome [16] | outcome [17] | outcome [18] | outcome [19] | outcome [20] | fold change ([21]; stronger effect = lower value, cell number ratio, induced over uninduced) 1.05 and 0.839 | z-score ([22]; MELAS cybrid survival, CellTiter-Glo 48 h, stronger effect = higher value) 0.507 and -0.252 | remaining NAD [23] 10 nM | luciferase signal [24] 84 AU | z-score [25] -1.34 and 0.04 | log fold change Tl+ flux (R275C) -0.00176 | log fold change Tl+ flux (R275C/Slo1WT/beta2) 0.0324
3.8%: nuclear beta-catenin stimulation ([6]; stimulation, at 2 µM)
6300 and 6140: cell count ([21]; measured here: total cells with miR-34 induction, stronger effect = lower value)
2.64 and 1.67: fold change ([21]; measured here: relative caspase fold change +Dox/-Dox)
active: log fold change Tl+ flux (F380Y) 0.112 | log fold change Tl+ flux (F380Y/beta1) 0.254 | log fold change Tl+ flux (F380Y/beta2Delta) 0.293 | log fold change Tl+ flux (F380Y/beta4) 0.236 | log fold change Tl+ flux [26] 0.157 | log fold change Tl+ flux (R275C/beta1) 0.13 | log fold change Tl+ flux (R275C/beta2Delta) 0.172 | log fold change Tl+ flux (R275C/beta4) 0.386
6030 and 7320: cell count ([21]; measured here: total cells without miR-34 induction)
110% and 128%: viability [1]
1.67 and 0.844: z-score ([22]; Rieske KO mouse fibroblast survival, CellTiter-Glo 72 h)
